The source of these data is PubChem BioAssay.

Each structure is given as a SMILES string. Active and inactive are the calls of the source. The rule behind the calls is not given here.

In the assay the target is Pantothenate synthetase (Mycobacterium tuberculosis (strain ATCC 25618 / H37Rv)) (UniProt P9WIL5). Kind of assay: Recombinant Mtb pantothenate synthetase (PanC) inhibitors, coupled enzyme, confirmatory (AID 375).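 Note: 0% = full reaction with vehicle and 100% = no enzyme background.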 As to conditions: coupled enzyme assay; at 10 µM, active compounds read high.
Sequence of Pantothenate synthetase (Mycobacterium tuberculosis (strain ATCC 25618 / H37Rv)) (P9WIL5 whole entry, looked up): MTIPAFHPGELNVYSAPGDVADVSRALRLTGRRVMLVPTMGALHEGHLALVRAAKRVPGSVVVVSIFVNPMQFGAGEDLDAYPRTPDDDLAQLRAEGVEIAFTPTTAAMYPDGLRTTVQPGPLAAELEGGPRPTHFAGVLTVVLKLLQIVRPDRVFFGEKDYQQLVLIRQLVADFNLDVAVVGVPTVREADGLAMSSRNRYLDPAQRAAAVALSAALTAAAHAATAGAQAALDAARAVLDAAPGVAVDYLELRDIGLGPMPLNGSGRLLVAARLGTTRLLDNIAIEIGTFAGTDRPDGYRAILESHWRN
In the case of `CN(C)S(=O)(=O)c1ccc(C(=O)NCc2cccs2)cc1`, the inhibition – broadly, the share of the control response that was lost under treatment – was 4% (inactive).

`CC(=O)c1cnc2cc(-c3ccccc3)nn2c1C`: the inhibition is 0% (inactive).

On to `COc1ccc(-c2cc(C(F)F)n3ncc(C(=O)NCC4CCCO4)c3n2)cc1` (stereo not given), for which the inhibition is 4% (inactive).

For `COC(=O)CNC(=O)c1c(C)cc(=O)oc1C`, the inhibition was 3% (inactive).

Take `CS(=O)(=O)NCc1ccc(C(=O)NCc2ccccc2)cc1`: the inhibition was 4% (inactive).

With `CCCCCn1c(CN2CCN(C)CC2)nc2c1c(=O)n(C)c(=O)n2C`, the inhibition is 0% (inactive).

Consider `Cc1cccc(Cc2nnc(NC(=O)c3cccc(S(=O)(=O)N4CCOCC4)c3)s2)c1`, for which the inhibition is 0% (inactive).

Consider `CC(C)OC(=O)CSc1nnnn1-c1ccc2c(c1)OCCO2`, for which the inhibition was 2% (inactive).

As to `Cc1cccc2c1N(CC(=O)OC(C)C)C(=O)C2=O`, the inhibition was 0% (inactive).

In the case of `COc1ccc(-n2c(SCC(=O)N3CCCCC3C)nnc2-c2cccnc2)cc1` (stereo not given), the inhibition was 0% (inactive).

On to `COc1ccc(Cn2nnnc2C(c2cccnc2)N2CCN(c3ccc(O)cc3)CC2)cc1` (stereo not given), for which the inhibition was 0% (inactive).

For `COc1cc(NC(=O)c2cc(CC(C)C)on2)c(OC)cc1Cl`, the inhibition is 5% (inactive).

Turning to `CC(C)[C@H](NC(=O)OC(C)(C)C)c1nnc(SCc2cccc(F)c2)o1`, the inhibition was 1% (inactive).

Take `CCc1ccc2nc(NC(=O)CSCc3c(C)noc3C)sc2c1`: the inhibition was 6% (inactive).

`O=c1oc2ccccc2c(O)c1C=NCc1ccccn1`: the inhibition was 0% (inactive).

Turning to `N#Cc1ccc(-c2csc(NC(=O)C3CC3)n2)cc1`, the inhibition was 0% (inactive).

For `COc1ccc(C)cc1NC(=O)CCC(=O)Nc1ccc2nc(N3CCN(C)CC3)cc(C)c2c1`, the inhibition is 0% (inactive).

For the compound `CCN(CCCNS(=O)(=O)c1ccc2c(c1)oc(=O)n2C)c1cccc(C)c1`, the inhibition was 0% (inactive).

Regarding `Nc1nc(SCc2ccc(Cl)cc2Cl)n[nH]1`, the inhibition is 5% (inactive).

Regarding `Cc1cc(Cl)ccc1NC(=O)CSc1nnc(Cc2cccs2)n1Cc1ccco1`, the inhibition was 0% (inactive).

With `COc1ccc(-c2[nH]c(-c3cccc(OC)c3)nc2SCC(=O)NCc2ccco2)cc1`, the inhibition was 1% (inactive).

Regarding `COc1ccc(-c2nc(CS(=O)CC(=O)NCc3ccccn3)c(C)o2)cc1` (stereo not given), the inhibition is 0% (inactive).

In the case of `Cc1ccc(-c2nnn(CC(=O)N(CC3CCCO3)C(C(=O)NC(C)(C)C)c3ccc(F)cc3)n2)o1` (stereo not given), the inhibition was 6% (inactive).

In the case of `NC(N)=NC(=O)c1nc(Cl)c(N)nc1N`, the inhibition was 0% (inactive).

Regarding `CCN(CC)CCN1C(=O)C(O)=C(C(=O)c2ccco2)C1c1ccccn1` (stereo not given), the inhibition is 8% (inactive).

As to `COc1ccccc1Nc1ncnc2c1cnn2-c1cccc(C)c1`, the inhibition was 0% (inactive).

For the compound `CC(=O)Nc1c(O)n(C)c2ccccc12`, the inhibition was 2% (inactive).

With `Cn1c(CN2CCCCC2)nc2cc(NC(=O)c3ccccc3)ccc21`, the inhibition was 0% (inactive).

In the case of `CCN(CC)S(=O)(=O)c1ccc(NC2CCCc3ccccc32)nc1` (stereo not given), the inhibition was 0% (inactive).

Take `Cc1occc1C(=O)Nc1nnc(C2CCCCC2)s1`: the inhibition is 0% (inactive).

For `CCCCCCNC(=O)Cc1c(O)c2ccccc2[nH]c1=O`, the inhibition is 5% (inactive).

On to `COc1ccccc1-c1cc(C(=O)NCCCn2ccnc2)no1`, for which the inhibition is 0% (inactive).

On to `COc1ccc(S(=O)(=O)N2CN(Cc3ccco3)c3nc4ccccc4nc32)cc1`, for which the inhibition was 0% (inactive).

`COc1ccc2c(c1OC)C(=O)O[C@@H]2[C@H]1c2c(cc3c(c2OC)OCO3)CCN1C`: the inhibition is 0% (inactive).

For the compound `CCN1C(=O)C(C(=O)Nc2ccc(OC)cc2)C2CC1(C)Oc1ccccc12` (stereo not given), the inhibition was 0% (inactive).

`COc1ccc(-c2noc(CCCOc3ccccc3)n2)cc1OC`: the inhibition was 7% (inactive).

For `O=S(=O)(Nc1nc2ccccc2nc1NCc1ccco1)c1ccc(Cl)cc1`, the inhibition was 0% (inactive).

`O=C(COc1ccccc1Cl)OCC(=O)N1CCN(S(=O)(=O)c2ccccc2)CC1`: the inhibition was 8% (inactive).

As to `COc1ccc(C)cc1NC(=O)CSc1nnnn1Cc1ccccc1`, the inhibition was 2% (inactive).

Regarding `CCC(Sc1nc2n[nH]c(C)c2c(=N)n1-c1cc(Cl)ccc1C)C(=O)N1CCOCC1` (stereo not given), the inhibition was 0% (inactive).
